The record followed here is PubChem BioAssay (NCI).

This is part of a sample that, as a whole, favours compounds with a hit. Of some 83,000 tested, about 20% had one in any assay.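 Percent growth is the endpoint: 0 to 100 indicates growth inhibition (40 means 60% inhibition), 0 means no net growth, and negative values indicate cell death.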 Values without a mark were called inactive. Active and inactive are the calls of the source. Rule for the calls: active = growth percent below 10; inactive = the rest.

Some test systems named below: NCI-H23 lung; NCI-H226 lung; NCI-H322M lung; HOP-62 NSCLC; NCI-H460 lung; HOP-92 NSCLC; NCI-H522 lung; A549/ATCC NSCLC; 786-0 renal; COLO 205 colon; DU-145 prostate; K-562 leukemia; MALME-3M melanoma; MDA-MB-231 breast; RXF 393 renal; SF-268 CNS; SF-295 CNS; SF-539 CNS; UACC-257 melanoma; M14 melanoma.
Holding throughout (test): NCI-60 one-dose screen, 48 h (100 = growth as untreated, 0 = no growth, -100 = all killed)
What all share (details): 10 µM unless noted

`COc1ccc2c(c1)c(/C=N/Nc1ccnc3cc(Cl)ccc13)cn2C`: the growth was -80.5% (active) in the assay with NCI-H23 lung; -52.3% (active) with NCI-H226 lung; -95.1% (active) in the assay on NCI-H322M lung; -81.1% (active) with HOP-62 NSCLC; -79.1% (active) in the assay with NCI-H460 lung; -81.7% (active) in the assay with HOP-92 NSCLC. In addition, the growth is -65.4% (active) in the assay with NCI-H522 lung; -69.7% (active) in the assay on A549/ATCC NSCLC; -81.3% (active) in the assay with 786-0 renal; -86.6% (active) in the assay on COLO 205 colon; -93.3% (active) in the assay on DU-145 prostate; -48.1% (active) in the assay with K-562 leukemia. Further, the growth was -77.2% (active) in the assay on MALME-3M melanoma; -82.8% (active) in the assay on MDA-MB-231 breast; -81.1% (active) with RXF 393 renal; -67.1% (active) in the assay on SF-268 CNS; -84.4% (active) with SF-295 CNS; -82.9% (active) with SF-539 CNS. For the same molecule, the results for the growth with UACC-257 melanoma and in the assay on M14 melanoma were -84.2% (active) and -72% (active), respectively.
Take `COC(=O)CNC(=O)c1cccc(-c2cc(=O)c3c(OC)c(OC)c(OC)cc3o2)c1`: the growth in the assay on NCI-H23 lung was 98.1%; in the assay on NCI-H226 lung, 95.8%; in the assay with NCI-H322M lung it was 85.4%; with HOP-62 NSCLC, 119%; in the assay on NCI-H460 lung, 98.7%; in the assay on HOP-92 NSCLC it was 67.6%. For the same molecule, the growth in the assay on NCI-H522 lung was 99.6%; in the assay with A549/ATCC NSCLC, 101%; in the assay with 786-0 renal, 104%; in the assay on COLO 205 colon, 114%; in the assay with DU-145 prostate it was 108%; in the assay on K-562 leukemia, 125%. Also, the growth in the assay on MALME-3M melanoma is 95.2%; in the assay on MDA-MB-231 breast, 101%; in the assay with RXF 393 renal, 99.4%; with SF-268 CNS, 101%; with SF-295 CNS, 101%; in the assay on SF-539 CNS it was 103%. The growth in the assay on UACC-257 melanoma and in the assay on M14 melanoma was 103% throughout.
As to `Cc1ccc(NC2=C(Cl)C(=O)c3nc(C)ccc3C2=O)c(C)c1`, the growth is -49.9% (active) with NCI-H23 lung; 23.2% in the assay with NCI-H226 lung; 36.7% with NCI-H322M lung; 47.2% in the assay with HOP-62 NSCLC; 46.2% in the assay on NCI-H460 lung; 84.7% in the assay with HOP-92 NSCLC. In addition, the growth is -38.3% (active) in the assay on NCI-H522 lung; 46.5% with A549/ATCC NSCLC; 23.7% in the assay on 786-0 renal; 98% in the assay on COLO 205 colon; -1.93% (active) in the assay on DU-145 prostate; 2.95% (active) with K-562 leukemia. Besides, the growth in the assay with MALME-3M melanoma is 13.9%; in the assay on MDA-MB-231 breast, 11.9%; in the assay on RXF 393 renal, 31.1%; in the assay on SF-268 CNS, 24.8%; in the assay with SF-295 CNS it was -29.9% (active); with SF-539 CNS, -61.9% (active). For the same molecule, the growth with UACC-257 melanoma was -80.6% (active); in the assay on M14 melanoma, -58.3% (active).
Turning to `Cc1c(C(=O)/C=C/c2ccc(Cl)cc2)nnn1-c1ccc2oc(=O)ccc2c1`, the growth was 92.9% with NCI-H23 lung; 85.4% in the assay on NCI-H226 lung; 98.5% with NCI-H322M lung; 107% with HOP-62 NSCLC; 102% in the assay with NCI-H460 lung; 79.4% in the assay on HOP-92 NSCLC. For the same molecule, the growth was 88.8% with NCI-H522 lung; 103% in the assay on A549/ATCC NSCLC; 101% in the assay on 786-0 renal; 108% in the assay with COLO 205 colon; 104% in the assay on DU-145 prostate; 83.4% in the assay on K-562 leukemia. In addition, the growth in the assay on MALME-3M melanoma was 98.8%; in the assay on MDA-MB-231 breast, 94%; with RXF 393 renal it was 86.5%; with SF-268 CNS it was 102%; with SF-295 CNS it was 88.9%; in the assay with SF-539 CNS it was 99.5%. The values for the growth in the assay on UACC-257 melanoma and in the assay with M14 melanoma were 99.9% and 95.6%, respectively.
For the molecule `O=C(COc1ccc(/C=C2\C(=O)Nc3ccc(F)cc32)cc1)Nc1ccccc1`, the growth in the assay with NCI-H23 lung is 95%; in the assay on NCI-H226 lung, 96.6%; in the assay on NCI-H322M lung, 99.3%; with HOP-62 NSCLC it was 99.5%; with NCI-H460 lung, 96.1%; in the assay with HOP-92 NSCLC it was 116%. Further, the growth is 93.9% in the assay with NCI-H522 lung; 96.7% with A549/ATCC NSCLC; 105% in the assay with 786-0 renal; 113% in the assay with COLO 205 colon; 104% in the assay on DU-145 prostate; 89.6% with K-562 leukemia. Further, the growth in the assay on MALME-3M melanoma was 102%; with MDA-MB-231 breast it was 104%; in the assay on RXF 393 renal it was 120%; in the assay on SF-268 CNS, 95.1%; in the assay with SF-295 CNS, 105%; in the assay with SF-539 CNS, 93.8%. The growth with UACC-257 melanoma is 104%; with M14 melanoma, 94.4%.
In the case of `O=S(=O)(NCCCNc1nccc(-c2[nH]c(-c3ccccc3)nc2-c2ccc(F)c(O)c2)n1)c1ccc(C(F)(F)F)cc1`, the growth is 70.7% with NCI-H23 lung; 48.5% with NCI-H226 lung; 95.4% in the assay with NCI-H322M lung; 62.3% with HOP-62 NSCLC; 16.3% in the assay with NCI-H460 lung; 71.6% with HOP-92 NSCLC. The growth in the assay on NCI-H522 lung is 18.8%; with A549/ATCC NSCLC, 41.7%; in the assay with 786-0 renal it was 48%; with COLO 205 colon, 88.3%; in the assay with DU-145 prostate, 79.9%; in the assay on K-562 leukemia, 9.88% (active). For the same molecule, the growth in the assay with MALME-3M melanoma is -5.99% (active); in the assay on MDA-MB-231 breast, 67.1%; with RXF 393 renal, 24.5%; with SF-268 CNS, 54%; in the assay on SF-295 CNS, 31.3%; with SF-539 CNS, 31.1%. Also, the growth with UACC-257 melanoma is 24.6%; with M14 melanoma it was 3.88% (active).
Regarding `O=C1[C@@H]2Cc3c([nH]c4ccccc34)[C@@H](c3ccc(Cl)cc3)N2C(=O)CN1C1CCN(Cc2c(F)cccc2F)CC1`, the growth in the assay on NCI-H23 lung is 48.8%; in the assay with NCI-H226 lung, 60.6%; in the assay with NCI-H322M lung, 66.2%; in the assay on HOP-62 NSCLC, 54.1%; in the assay with NCI-H460 lung it was 22.5%; in the assay with HOP-92 NSCLC, -0.363% (active). For the same molecule, the growth was 36.7% in the assay on NCI-H522 lung; 31.6% with A549/ATCC NSCLC; 45.2% with 786-0 renal; 7.17% (active) in the assay on COLO 205 colon; 49.2% in the assay on DU-145 prostate; 16.8% in the assay with K-562 leukemia. Besides, the growth with MALME-3M melanoma is 88.8%; with MDA-MB-231 breast, 66.4%; in the assay with RXF 393 renal, 44.4%; in the assay with SF-268 CNS it was 39.2%; with SF-295 CNS it was 41.4%; in the assay with SF-539 CNS it was 60.9%. Further, the figures for the growth in the assay on UACC-257 melanoma and in the assay on M14 melanoma were 51.1% and 14.4%, respectively.
As to `C#CCOc1cccc(-c2nc(N)nc(Nc3ccccc3SSc3ccccc3Nc3nc(N)nc(-c4cccc(OCC#C)c4)n3)n2)c1`, the growth in the assay with NCI-H23 lung was -6.17% (active); with NCI-H226 lung, 1.74% (active); in the assay with NCI-H322M lung, 80.9%; with HOP-62 NSCLC, -63.2% (active); with NCI-H460 lung it was -15.7% (active); with HOP-92 NSCLC it was 87.6%. For the same molecule, the growth is 79.8% in the assay with NCI-H522 lung; -39.7% (active) in the assay with A549/ATCC NSCLC; 96.9% with 786-0 renal; 114% with COLO 205 colon; 55.2% with DU-145 prostate; 43.5% with K-562 leukemia. For the same molecule, the growth with MALME-3M melanoma is 96.8%; in the assay with MDA-MB-231 breast, 48.1%; with RXF 393 renal, 81.8%; with SF-268 CNS, -11.5% (active); in the assay with SF-295 CNS, -69.8% (active); in the assay on SF-539 CNS, 59.2%. Moreover, the growth is 108% in the assay with UACC-257 melanoma and 66.6% with M14 melanoma.
